# According to the OligoGym collection:
# Target: CASP8
# Experiment: pooled miR-30 sensor sort-seq; sequence = guide strand
# Details: shRNA
# Note: reference of the scale not given here.
row,Sequence,sensor-assay potency score (higher = more potent)
1,TTTACTTTCAATAACCACCCTG,0.433
2,TATTAATAGATGATCGACCCTC,-0.244
3,TAAACTTTGTCCAAAGTCTGTG,-0.0888
4,TAGTTGATAGATAACAATCTGA,-0.246
5,TTAGTGTGAAAGTAGGCTGAGG,-0.589
6,TTTCTGCTGAAGTCCATCTTTT,-1.01
7,ATCTGATAGAGCATGACCCTGT,-0.509
8,TTGATTTGGGCACAGACTCTTT,-0.862

# Target: CASQ1
# Experiment: as above
# Details: shRNA
row,Sequence,sensor-assay potency score (higher = more potent)
1,TAGCCAATGAGTTTGATCTCAT,-0.312
2,TTGTGAGGCCTTGTCATCCTCG,-0.34
3,TAGTTCTTTGCATTGACATTGA,-0.428
4,ATCCTTCTCAGAGTCTACCAGC,-1.1
5,TTGATCACACGGTCCACACCAT,-0.226
6,TCTCTAAGAACTCGAAACCATC,-1.47
7,TACTTCTTGAACACATTCTTGT,0.247
8,ATGCTCTGAGTCTTTGCTCTTG,-1.26
9,TACAGGATTAGAGAGAGTGGGG,-0.52
10,ATACTTCTTGAACACATTCTTG,-1.25
11,TAATGCTCTGAGTCTTTGCTCT,-0.39
12,TTGAGAGTCTCTAAGAACTCGA,-0.0687
13,TTCATGGTAGAGGAGTGCCAGC,-1.44
14,TTCTTGAACACATTCTTGTAGT,0.249
15,TTCACCTTCAATCAATTCCACA,-1.32
16,TTCTCAGAGTCTACCAGCCCGA,-1.38
17,TTCTTTGCCACCTTGCTGTCGA,0.0735
18,TTGTAATGCTCTGAGTCTTTGC,-1.04
19,AACACATTCTTGTAGTTCTTTG,-0.85
20,TACATTAACAAGTGATTGCTGA,0.512
21,TAGGACATCAAGCAGAAACTCC,-0.771
22,TTGTCTTCTAGGACTTGGGCTG,-0.338
23,TTGACAATCTCCTCTTCGCTAT,-0.427

# Target: CBL
# Experiment: as above
# Details: shRNA
row,Sequence,sensor-assay potency score (higher = more potent)
1,TTCAGAGTTGATTCTCCGCGGG,-0.689
2,ATACGTACAGCTATCAATCTGC,0.514
3,TATCTTGACAAGATAGTACGGA,0.0663
4,TTACATAGTTGGAATGTGGAGC,0.417
5,TCACCATCCAGAGACAACCAGC,-1.24
6,TTGTTGTAGGATCACCATCCAG,-1.34
7,AAATTCTCCATAAACACCCTAA,-0.0479
8,TTGAGGGAACACATACTCGCTG,-0.612
9,TTATACATTGCTTCATACGTAC,-0.141
